DRD3 antagonist: blocks the human D3 dopamine receptor; max response, negative = inhibition, %; 360,000 tested, 2.5% active; AID 652054; D3R cells, DiscoveRx beta-arrestin luminescence, antagonist mode; active compounds read low; in the data active = max response below about -50%; inconclusive = no clear call, values can overlap the other calls; also: % is scaled to controls: 0 for no effect and ±100 for the full control effect
Target sequence (P35462 whole entry, looked up): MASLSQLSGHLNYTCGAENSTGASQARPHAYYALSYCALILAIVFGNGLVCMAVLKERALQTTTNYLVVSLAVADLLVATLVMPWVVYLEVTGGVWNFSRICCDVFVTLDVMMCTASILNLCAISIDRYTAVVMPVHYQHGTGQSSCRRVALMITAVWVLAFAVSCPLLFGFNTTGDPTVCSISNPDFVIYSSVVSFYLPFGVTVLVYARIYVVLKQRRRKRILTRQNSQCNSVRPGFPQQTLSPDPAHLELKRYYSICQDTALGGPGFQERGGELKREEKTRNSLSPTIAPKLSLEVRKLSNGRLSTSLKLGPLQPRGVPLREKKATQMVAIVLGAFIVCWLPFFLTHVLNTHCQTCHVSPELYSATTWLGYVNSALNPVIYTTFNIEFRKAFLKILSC
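Cells plated overnight at 1500 cells/well, then exposed to library compounds with dopamine controls for 90 minutes at 37 degrees C. DiscoveRx reagent added for 30–60 minutes at room temperature; luminescence read, quantitative HTS format.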
Integrin act MD: activators of alpha7 integrin expression for muscular dystrophy; alpha7betagal myoblasts, beta-gal FDG fluorescence, 48 h; Potency, µM (series often up to 38.3 µM), inactives show at the top dose activation, usual class: activators; 350,000 tested, 0.064% active; AID 624291; active = well fitted activation curve with a large enough effect; inconclusive = small, poorly fitted or top-dose-only effect; inactive = no such curve, though single readings can be large or run the other way;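 also: potency is read from the fitted curve at half-maximal effect; 100% = response of the positive control SU9516; nearly all actives have a fitted effect of over 60% in size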
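Alpha7betagal+/- myoblasts (passage 13) were plated 16-24 hr, then exposed to compounds (1:260 dilution of DMSO stock) for 48 hours at 37C. After MPER lysis, β-galactosidase reporter activity was read as FDG fluorescence (ex 480/em 540) after 30 minutes.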
DRD3 agonist: D3 dopamine receptor (human) agonism | P35462 | D3R DiscoveRx beta-arrestin cells, luminescence, 90 min | max activation, % | 410,000 tested, 0.58% active | AID 652048; in the data active = max activation above about 30%; also: 0% is about no effect
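Agonist-mode cell screen: cells plated at 1500/well and incubated overnight at 37 °C, then exposed to library compounds for 90 min at 37 °C. Detection reagent was added for 30–60 min at room temperature, and luminescence was read.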
Numbers without * were called inactive; ? = inconclusive; / = no result shown. Hits are enriched below; roughly 2.9% of the tested compounds scored in any of these assays.

SMILES	DRD3 antagonist	Integrin act MD	DRD3 agonist
Cc1ccc(C)c(S(=O)(=O)NC(Cc2c[nH]c3ccccc23)C(=O)O)c1 (stereo unspecified)	5	8%	23
COc1ccc(C(=O)NCCN2CCN(C(=O)c3ccc(OC)cc3)CC2)cc1	-83*	-2%	-15
O=C(NCc1ccc(Cl)nc1)c1ccc2sc([C@@H]3O[C@H](CO)[C@H](O)[C@H](O)[C@H]3O)nc2c1	-6	/	-5
O=[N+]([O-])c1cc(Cl)cc(/C=N/Nc2nc3ccccc3s2)c1O	-60*	0%	-18
Cc1nc2ccn(Cc3ccccc3)c(=O)c2cc1C(=O)NCc1ccccc1F	/	/	-7
COc1cccc(NC(=O)c2ccccc2N2C(=O)C3C4C=CC(C5CC45)C3C2=O)c1 (stereo unspecified)	-3	21%	0
COCCN1C[C@@H](CO)O[C@@H](n2cnc3c(N4CCCC4)ncnc32)C1	46	/	87*
COc1ccc(-c2sc(Nc3ccccc3)n[n+]2-c2ccc(F)cc2)cc1Br	-2	1%	-11
O=C(OC1CC2CC1[C@H]1CCCCN1C2=O)N1CCN(c2ccccc2)CC1 (stereo partly specified)	4	/	7
O=C(Nc1ccc(C(=O)N2CCC(N3CCOCC3)CC2)cc1)c1ccc(Br)o1	15	-20%	7
COc1cccc(CN2CCN(C3CCN(c4ccccc4F)CC3)CC2CCO)c1 (stereo unspecified)	-110*	4%	-33
Cc1cc(F)ccc1S(=O)(=O)N1CCCOC1CNC(=O)C(=O)NCCc1ccccc1 (stereo unspecified)	13	17%	3
Cc1cccnc1C(NC(=O)C1CCN(CCCOc2ccc(F)cc2)CC1)c1ccccc1 (stereo unspecified)	-84*	/	-25
COc1cc(OC)c(OC)cc1CN(C)CC1CCCN(CCc2ccccc2F)C1 (stereo unspecified)	-51*	-10%	-3
NC(=O)c1c(N)[nH]c(C(=O)c2ccccc2)c1-c1ccccc1Br	-52*	/	-6
O=C(NCc1cc(Cl)cc(Cl)c1)c1ccc2sc([C@H]3C[C@H](O)[C@@H](CO)O3)nc2c1	-1	/	9
CN=c1scc(-c2ccc(F)cc2)n1/N=C/c1ccc(O)c(O)c1	1	-45%	95*
O=C(c1cc2ccccc2oc1=O)N(Cc1cccs1)CC1CCCO1 (stereo unspecified)	-14	-22%	-10
Cc1ccc(Cl)cc1NC(=O)CCS(=O)(=O)c1ccc2c(c1)n(C)c(=O)c(=O)n2C	15	15%	1
COc1ccc(CCNC(=O)c2c(C)noc2C)cc1	-100*	1%	0
O=C(Cn1nnc(-c2ccccc2)n1)N/N=C/c1cccc([N+](=O)[O-])c1O	-9	-23%	5
C=CCN(CC=C)C(=O)c1cccc(OC2CCN(S(=O)(=O)N(C)C)CC2)c1	7	-8%	6
COc1ccc(-n2c(N)c(C(=O)NCc3ccco3)c3nc4ccccc4nc32)cc1	13	-29%	-5
Cc1ccc(CN2CC(N3CCN(C)CC3)CS2(=O)=O)cc1 (stereo unspecified)	-68*	/	-3
CCNc1c(C(=O)O)ccc2c1C(=O)c1ccccc1C2=O	?	28%	-14
SMILES	DRD3 antagonist	Integrin act MD	DRD3 agonist
COCCCNCCCOc1ccc(Cl)cc1Br	?	-69%	-7
Cc1ccc(-n2nnnc2-c2cccs2)cc1[N+](=O)[O-]	17	-8%	-3
Cn1c(CNC2CCCCC2)nc2ccccc21	-18	-13%	-14
CC(=O)c1ccc(C(=O)NC2CCCN(Cc3ccccc3F)C2)s1 (stereo unspecified)	1	-14%	4
CN(CCOc1ccccc1)CC(O)COc1ccccc1 (stereo unspecified)	-74*	-6%	-11
O=C(O)c1ccc(S(=O)(=O)c2ccc3c(c2)C(=O)N(NC(=O)c2ccccc2)C3=O)cc1	0	-11%	-1
COC(=O)c1ccccc1NC(=O)CN(C)S(=O)(=O)c1ccc(OC)cc1	15	0%	6
Cc1ccc(NC(=O)CCSc2nc(-c3ccc4c(c3)OCO4)cc(C(F)(F)F)n2)cc1	/	/	-11
Cc1cc(=O)n2[nH]c(NCc3c(F)cccc3Cl)nc2n1	2	-5%	3
Cc1cc(C)c(S(=O)(=O)NCc2cn3c(C)csc3n2)c(C)c1	24	-15%	2
CCOC(=O)c1c(NC(=O)CSc2nnc(C)c(=O)[nH]2)sc(C)c1-c1ccc(C)cc1	-19	-16%	0
